MITF TRPM1 inh: MITF TRPM1 promoter inhibition in SK-MEL-5 cells; SK-MEL-5 TRPM1 promoter luciferase, 24 h; inhibition, % at 12.5 µM; 330,000 tested, 0.83% active;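 active means mean inhibition across replicates of 60% or more, whatever share of single replicates reaches that level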
aSyn UTR inh: MLPCN primary screen, SNCA 5' untranslated region. alpha-synuclein 5'UTR reporter, inhibitor activity. inhibition, % (tested at 7.5 µM). 300,000 tested, 0.82% active. AID 1813; in the data active means inhibition above about 60%;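 further: H4 neuroglioblastoma cells stably carrying SNCA 5'UTR luciferase fusion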
PAX8 inh HTS: inhibitors of PAX8 transcriptional activity in RMG-I cells; RMG-I TPO-luciferase reporter, SteadyGlo, 24 h; inhibition, % at 12.6 µM; 360,000 tested, 1.2% active; AID 652154;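 active means mean replicate inhibition at least 60% with every replicate also reaching 60%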;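 further: luciferase light reporting Pax8 driven TPO promoter activity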
Shn3 3UTR inh: Schnurri-3 reporter inhibition in Clone20 osteoblasts. AID 588674. Clone20 osteoblast Shn3 3'UTR firefly luciferase, 24 h. inhibition, % at 12.5 µM. 360,000 tested, 0.52% active;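 active means mean inhibition of at least 75% with every replicate also reaching 75%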
EBV LMP1 NFkB: Epstein-Barr LMP1 NF-kappaB reporter inhibition; LMP1-induced NF-kappaB luciferase reporter cells, luminescence; inhibition, % at 12.5 µM; 350,000 tested, 0.69% active; AID 504558; in the data active means inhibition above about 41%
Hits are given with their value; - = inactive; ? = inconclusive; . = no result shown; ! = a repeat was not active. Compounds with a hit are over-represented: about 2.1% of the library has one in this group of screens.

SMILES | MITF TRPM1 inh | aSyn UTR inh | PAX8 inh HTS | Shn3 3UTR inh | EBV LMP1 NFkB
O=C(Nc1ccc(O)c2c(=O)cc(-c3ccccc3Cl)oc12)c1ccccc1Cl | - | - | - | - | -
Cc1ccc2cc(/C=N/Nc3nc4ccccc4[nH]3)c(Cl)nc2c1 | - | - | - | - | -
CCCCOc1ccc(C(=O)CCN2CCOCC2)cc1 | - | - | 69.0 | - | -
COc1ccc2cc(C(=O)C3CCCN(C(=O)c4cnccn4)C3)ccc2c1 (stereo not drawn) | - | - | - | - | -
COc1ccc(S(=O)(=O)n2nc(-c3cc(OC)c(OC)c(OC)c3)cc2N)cc1OC | - | . | - | - | -
O=[N+]([O-])c1cccc(-c2ccc(/C=N/Nc3nc(N4CCCCC4)nc(N4CCCCC4)n3)o2)c1 | - | 73 | - | - | ?
COCCN=c1scc(-c2ccco2)n1/N=C/c1ccc(O)c(O)c1O | - | . | - | - | -
C[C@H](CO)N1C[C@H](C)[C@@H](CN(C)S(=O)(=O)c2ccc(Cl)cc2)OCCCC[C@H](C)Oc2ccc(NS(=O)(=O)c3ccc(F)cc3)cc2C1=O | . | . | 84 | . | .
COc1cc(OC)c2c(=O)c(OC)c(-c3ccc(OC)c(OC)c3)oc2c1 | . | - | . | - | -
O=C(Cn1nnc(N2CCCC2)n1)N/N=C/c1ccc(Cl)cc1 | - | - | - | - | -
C[C@@H]1CN([C@H](C)CO)C(=O)CCCn2nncc2CO[C@H]1CN(C)C(=O)Nc1ccc(-c2cccs2)cc1 | . | . | 70 | . | .
COc1ccc(-c2c[n+]3c(n2-c2ccccc2)CCCCC3)cc1 | - | - | - | - | -
C#CCOCCOCCOCCNc1nc(N2CCN(C(=O)CCCCCCCCCCNC(=O)[C@@H](CCSC)n3cc(CCO)nn3)CC2)nc(N2CCN(C(=O)CCCCCCCCCCNC(=O)[C@H](CCCN=C(N)N)n3cc(C[C@@H](C)CC)nn3)CC2)n1 | 68.7 | . | . | - | -
COc1cccc(NC(=O)CSc2nnc(CNC(=O)c3ccccc3F)o2)c1 | - | - | - | - | -
CC(=O)c1ccc(S(=O)(=O)N(C)CCCC(=O)N(C)Cc2c(F)cccc2Cl)cc1 | - | - | - | - | -
COc1ccc(S(=O)(=O)N(C(C)=O)c2ccc(OC(C)=O)c3ccccc23)cc1[N+](=O)[O-] | 71 | - | - | - | -
CCN1CCN(C(=O)CCc2nc3ccccc3n2-c2ccccc2)CC1 | - | - | - | - | -
O=C(CSc1nnc(-c2ccc(Br)cc2)o1)Nc1cccc(C(=O)O)c1 | 88 | 98 | 83 | - | 75
COc1ccc(-c2nc(CN3CCC(C(=O)N4CCOCC4)CC3)c(C)o2)cc1C | - | - | - | - | 66
CC(=O)Oc1ccc(N(C(C)=O)S(=O)(=O)c2ccccc2)c2ccccc12 | . | . | - | - | -
C[C@@H]1CCCCO[C@@H](CN(C)S(=O)(=O)c2ccccc2)[C@H](C)CN([C@H](C)CO)C(=O)c2cc(NC(=O)Nc3ccc(C(F)(F)F)cc3)ccc2O1 | . | . | 89 | . | .
C#CCOCCOCCOCCNc1nc(N2CCN(C(=O)CCCCCCCCCCNC(=O)[C@H](CCCCN)n3cc(C[C@@H](C)CC)nn3)CC2)nc(N2CCN(C(=O)CCCCCCCCCCNC(=O)[C@@H]([C@H](C)O)n3cc(C)nn3)CC2)n1 | 93.8 | . | . | 95.8 | -
CC/C(=C/c1ccccc1)c1cccc2[nH]c3c(OC)cccc3c12 | - | - | - | 86 | -
O=C(c1cnc2sccn2c1=O)N1CCc2ccccc2C1 | - | - | . | - | -
Cc1nc2ccccn2c1C(=O)N/N=C/c1ccc([N+](=O)[O-])o1 | 69 | - | - | - | -
SMILES | MITF TRPM1 inh | aSyn UTR inh | PAX8 inh HTS | Shn3 3UTR inh | EBV LMP1 NFkB
COc1ccc(S(=O)(=O)N2CCCCN3[C@H](C2)[C@@H](c2ccc(C#CC(C)C)cc2)[C@@H]3CO)cc1 | . | . | 90.8 | . | .
COC(=O)C(NS(=O)(=O)c1ccc(N2CCCC2=O)cc1)c1ccccc1 (stereo not drawn) | - | - | - | - | 66.6
CCOc1cccc(/C=N/NC(=O)c2cc(-c3cccn3C)n[nH]2)c1O | - | - | - | 87.7 | -
CCCCCOc1ccc(Br)cc1/C(C)=N/NC1=NCCN1 | 70 | 88 | 81 | ? | -
Cc1ccc(/C=N/NC(=O)c2cccc(S(=O)(=O)Nc3cccc(Cl)c3)c2)o1 | . | - | - | - | -
CSc1ccc(Cl)c(C(=O)NCCOc2cc(C)ccc2C(C)C)c1 | - | - | . | - | -
CC(=O)N1CCCCN2[C@@H](CO)[C@H](c3ccc(-c4ccccc4)cc3)[C@@H]2C1 | . | . | - | . | .
Cn1ccc2cc(-c3ccc4ncnc(NCc5cccs5)c4c3)ccc21 | - | . | 83 | - | -
Oc1ccc(/C=N/N2CCN(Cc3ccccc3)CC2)cc1 | - | - | - | - | -
COc1ccc(CC2(CO)CCN(CC3=Cc4cc(Cl)ccc4OC3)CC2)cc1 | - | - | - | 90 | -
COc1ccc(N2CCC(CNC(=S)Nc3cc(C)cc(C)c3)C2)cc1 (stereo not drawn) | - | - | - | - | -
O=C(C[C@@H]1C[C@H]2c3cc(NS(=O)(=O)c4ccc(F)cc4)ccc3O[C@H]2[C@H](CO)O1)NCc1ccc(Oc2ccccc2)cc1 | . | . | 100.5 | . | .
Cc1nn(Cc2ccccc2Cl)c2sc(C(=O)OC3CCCC3=O)cc12 (stereo not drawn) | - | - | . | - | -
CCOC(=O)c1ccccc1Nc1cn(C(C)=O)c2ccccc12 | - | - | . | - | -
N#C/C(=C/c1ccc(N2CCCCCC2)o1)c1cccc(F)c1 | - | - | . | 95 | -
COc1ccc(S(=O)(=O)Nc2ccc3c(c2)C(=O)N([C@@H](C)CO)C[C@H](C)[C@H](CN(C)C(=O)c2ccncc2)OCCCC[C@H](C)O3)cc1 | . | . | - | . | .
C[C@H]1CCCCO[C@@H](CN(C)Cc2ccc(C(F)(F)F)cc2)[C@@H](C)CN([C@@H](C)CO)C(=O)c2cc(NC(=O)CCC(F)(F)F)ccc2O1 | . | . | - | . | .
CCN(CC)C(=O)CSc1nnc2nnc3cc(Cl)ccc3n12 | 72 | - | - | - | -
COc1ccc(S(=O)(=O)N(C)c2ccc(C(=O)N3CCN(c4ccccc4)CC3)cc2)cc1OC | - | - | - | - | -
C[C@H](CO)N1C[C@H](C)[C@@H](CN(C)S(=O)(=O)c2ccc(Cl)cc2)OCCCC[C@H](C)Oc2ccc(NC(=O)Nc3ccc(F)cc3)cc2C1=O | . | . | - | . | .
N#Cc1ccccc1OCC(=O)NNC(=O)CNC(=O)c1cccc(Br)c1 | - | . | - | - | -
Cc1ccc(C(=O)N[C@H](C(=O)OCC(=O)Nc2cccc(S(N)(=O)=O)c2)C(C)C)cc1 | - | - | - | - | -
COc1ccc(C(=O)Nc2ccc(C(=O)Nc3cccnc3)cc2)cc1 | - | - | - | - | -
COc1ccc2[nH]c3c4c(ccc3c2c1)C(=O)C=CC4=O | 79 | . | - | 96 | -
COc1cc(C=NO)nc(-c2ccccn2)c1 | 79 | . | . | 93 | 57
SMILES | MITF TRPM1 inh | aSyn UTR inh | PAX8 inh HTS | Shn3 3UTR inh | EBV LMP1 NFkB
CCOc1ccc(C2C(C(N)=O)=C(C)Nc3ncnn32)cc1OC (stereo not drawn) | - | - | - | - | -
C[C@@H]1CCCCO[C@H](CN(C)S(=O)(=O)c2ccc(Cl)cc2)[C@@H](C)CN([C@@H](C)CO)C(=O)c2cc(NC(=O)Nc3ccc(F)cc3)ccc2O1 | . | . | 66.0 | . | .
O=C(N/N=C/c1ccc([N+](=O)[O-])o1)c1ccc(O)cc1 | 87 | - | - | - | -
O=C(Cn1c(=O)c2cccn2c2ccccc21)NCCCN1CCCCC1 | - | - | - | - | -
Cc1c(C(=O)Nc2nonc2-c2ccc(F)cc2)oc2ccc(F)cc12 | - | ? | - | - | -
CC(Oc1ccc(C#N)cc1)C(=O)Nc1ccc(-n2cnnn2)cc1 (stereo not drawn) | - | . | - | - | -
C[C@H]1CCCCO[C@H](CN(C)S(=O)(=O)c2ccccc2)[C@@H](C)CN([C@@H](C)CO)C(=O)c2cc(NC(=O)Nc3ccc(C(F)(F)F)cc3)ccc2O1 | . | . | 68 | . | .
CCOc1ccc(-c2ccc(SC)nn2)cc1 | 62.1 | 75.6 | 75.0 | - | 59.1
C/C(Cl)=C\Cn1c(NCCc2ccccc2)nc2c1c(=O)n(C)c(=O)n2C | - | - | . | 88 | -
